Results on 5 molecules are retold here after PubChem BioAssay.

The nature of assay [1]: yeast TOR pathway RPL19A-GFP modulators, primary screen, cell-based, S. cerevisiae, multiplex flow cytometry (AID 1862; in the data active = percent of DMSO control GFP below about 86%;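 note: lower values mimic rapamycin by blocking the RPL19A rise seen in DMSO cells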). To be noted: S. cerevisiae RPL19A-GFP strain, flow cytometry fluorescence, 3 h; at 10 µM; stronger effect = lower value.
The nature of assay [2]: modulators of MEP2-GFP levels in yeast, primary screen, S. cerevisiae, multiplex flow cytometry (AID 1867;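 active = GFP response, as percent of the DMSO control, above the screen-wide mean plus 3 SD, about 139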;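 note: median GFP channel fluorescence of barcode-gated MEP2-GFP cells measured by flow cytometry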). To be noted: S. cerevisiae MEP2-GFP strain, 3 h, at 10 µM, stronger effect = higher value, 100% means same as DMSO wells.
The nature of assay [3]: modulators of CIT2-GFP expression in yeast, primary screen, S. cerevisiae, GFP fusion, multiplex flow cytometry (AID 1870).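 Note: barcoded CIT2-GFP strain pooled with four other GFP strains with rapamycin as positive control; median GFP fluorescence per well over plate mean of DMSO wells so 100% = DMSO.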 The note with it: 3 h, at 10 µM, stronger effect = higher value.
The nature of assay [4]: modulators of LAP4-GFP expression in yeast, primary screen, S. cerevisiae, multiplex flow cytometry (AID 1873;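 active = GFP signal, as percent of the solvent control, above the screen mean plus 3 SD, about 149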). To be noted: 3 h, at 10 µM, stronger effect = higher value.
The nature of assay [5]: modulators of AGP1-GFP expression in yeast TOR pathway, primary screen, cell-based, multiplex flow cytometry, S. cerevisiae (AID 1887;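 active = GFP signal above the screen-wide mean plus 3 SD, that is over about 124.5% of the solvent control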;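 note: AGP1-GFP fusion strain of S. cerevisiae within a five-strain barcoded multiplex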). To be noted: 3 h, at 10 µM, stronger effect = higher value.
A short description of assay [6]: inhibitors of CD8+ T cell-vesicle binding, pilot screen, LFA-1/ICAM-1 modulator project, MLPCN validation set, flow cytometry (AID 2523;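 active = response below a set limit, under 55% cells CD8-positive and vesicle-bound, and CD8 cells' 90th-percentile brightness under 279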;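 for vesicle binding response: mean PE anti-B7-1 fluorescence of CD8+ cells relative to row control; 100% = QL9-loaded vesicles with DMSO vehicle in the same plate row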). The note with it: 2C mouse CD8+ T cells, at 7 µM, stronger effect = lower value; double positive events: measured here: CD8+/vesicle+ event percentage.
The target in assay [7] is Integrin beta-1 (Homo sapiens) + Integrin alpha-4 (Homo sapiens) (UniProt P13612+P05556). The assay is described as follows: inhibition of HUTS-21 binding to VLA-4, pilot screen, VLA-4 allosteric modulator project, U937 cells, HUTS-21 mAb, flow cytometry, validation set (AID 2674;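 active = inhibition above 50%, about 3 SD of the validation set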;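 note: antibody binding induced by the VLA-4 ligand LDV present at three times its Kd; 0% = LDV ligand with antibody and no compound and 100% = antibody without LDV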). To be noted: HUTS-21 LIBS mAb binding, at 6.7 µM, stronger effect = higher value, binding induced by LDV ligand.
Integrin beta-1 (Homo sapiens) + Integrin alpha-4 (Homo sapiens), sequence (P05556 whole entry, looked up): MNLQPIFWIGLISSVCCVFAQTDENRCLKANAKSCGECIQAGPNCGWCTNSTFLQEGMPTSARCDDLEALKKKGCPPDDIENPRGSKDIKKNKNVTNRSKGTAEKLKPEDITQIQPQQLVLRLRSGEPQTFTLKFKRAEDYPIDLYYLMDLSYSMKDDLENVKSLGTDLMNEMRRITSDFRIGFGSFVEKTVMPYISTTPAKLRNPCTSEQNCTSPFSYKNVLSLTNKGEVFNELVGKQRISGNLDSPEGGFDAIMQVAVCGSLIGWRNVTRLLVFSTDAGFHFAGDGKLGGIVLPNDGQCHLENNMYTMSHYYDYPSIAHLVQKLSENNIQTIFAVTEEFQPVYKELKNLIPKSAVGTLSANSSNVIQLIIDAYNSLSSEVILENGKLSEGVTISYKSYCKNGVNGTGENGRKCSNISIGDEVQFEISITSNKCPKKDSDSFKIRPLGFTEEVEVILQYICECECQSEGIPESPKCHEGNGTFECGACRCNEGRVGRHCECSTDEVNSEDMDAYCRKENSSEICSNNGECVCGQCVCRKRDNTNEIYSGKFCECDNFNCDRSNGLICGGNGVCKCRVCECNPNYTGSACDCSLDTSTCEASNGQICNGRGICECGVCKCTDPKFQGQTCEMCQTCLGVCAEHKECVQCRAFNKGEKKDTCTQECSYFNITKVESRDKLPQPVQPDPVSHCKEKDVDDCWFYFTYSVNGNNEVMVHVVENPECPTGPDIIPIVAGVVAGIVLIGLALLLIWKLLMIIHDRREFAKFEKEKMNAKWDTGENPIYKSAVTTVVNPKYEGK
Integrin beta-1 (Homo sapiens) + Integrin alpha-4 (Homo sapiens), sequence (P13612 whole entry, looked up): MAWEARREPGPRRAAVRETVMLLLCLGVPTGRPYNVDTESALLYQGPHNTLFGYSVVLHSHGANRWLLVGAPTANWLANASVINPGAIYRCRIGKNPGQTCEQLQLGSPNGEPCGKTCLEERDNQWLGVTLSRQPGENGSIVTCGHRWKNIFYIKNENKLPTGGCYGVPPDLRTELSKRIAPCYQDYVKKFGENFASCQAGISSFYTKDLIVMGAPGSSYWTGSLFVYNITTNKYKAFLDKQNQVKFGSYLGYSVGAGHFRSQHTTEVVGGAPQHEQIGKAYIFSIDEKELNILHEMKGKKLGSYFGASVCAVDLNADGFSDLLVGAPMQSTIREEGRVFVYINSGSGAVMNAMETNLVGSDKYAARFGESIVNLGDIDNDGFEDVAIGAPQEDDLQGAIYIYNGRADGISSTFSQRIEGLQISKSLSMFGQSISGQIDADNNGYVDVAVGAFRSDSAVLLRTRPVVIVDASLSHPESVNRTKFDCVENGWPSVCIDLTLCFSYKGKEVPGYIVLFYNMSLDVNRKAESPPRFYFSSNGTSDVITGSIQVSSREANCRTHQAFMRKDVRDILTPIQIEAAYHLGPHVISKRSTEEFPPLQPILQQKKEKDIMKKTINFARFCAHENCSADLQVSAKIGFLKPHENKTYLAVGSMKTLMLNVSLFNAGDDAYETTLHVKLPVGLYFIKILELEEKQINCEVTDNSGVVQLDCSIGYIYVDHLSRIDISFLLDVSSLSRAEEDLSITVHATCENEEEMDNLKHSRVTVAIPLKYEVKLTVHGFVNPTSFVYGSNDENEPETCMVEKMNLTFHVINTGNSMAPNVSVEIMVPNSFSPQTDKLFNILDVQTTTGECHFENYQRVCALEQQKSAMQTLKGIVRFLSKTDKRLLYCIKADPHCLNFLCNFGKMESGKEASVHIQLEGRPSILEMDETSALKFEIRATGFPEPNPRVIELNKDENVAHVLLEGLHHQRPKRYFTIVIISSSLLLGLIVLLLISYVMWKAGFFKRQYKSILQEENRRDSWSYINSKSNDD

Assay [8] can be described thus: superoxide lowering in aged yeast cells, pilot screen, validation compound set (AID 2706;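 active = superoxide response below 65% of plate, a cut near 3 SD across the whole screen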;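 note: yeast exposed to compound for one week at 30 degrees C before staining; 100% = mean of all compound wells on the same plate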). To be noted: S. cerevisiae aging, superoxide DHE fluorescence; at 10 µM; stronger effect = lower value.
Assay [9] addresses Beta-adrenergic receptor kinase 1 (Homo sapiens) (UniProt P25098). The assay is described as follows: GRK2 binders displacing RNA aptamer, biochemical, validation, human GRK2, bead flow cytometry (AID 488806;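 active = aptamer binding inhibition above 30%, about 3 SD of noise from non-fluorescent compounds; inactive = inhibition at or below 30%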). The note with it: bead-bound GRK2, FAM-aptamer displacement, at 10 µM, stronger effect = higher value.
For assay [10], the target named is Beta-2 adrenergic receptor (Homo sapiens) (UniProt P07550). The assay is described as follows: beta2AR agonists driving receptor internalization, pilot screen, cell-based, FAP fluorogen, flow cytometry, validation set (AID 504459;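 active = percent response above 42, roughly 3 SD of non-fluorescent test compounds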;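 note: agonist-driven loss of surface beta2AR via internalization measured by FAP dye flow cytometry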). To be noted: Am2.2-beta2AR cells, FAP surface receptor flow cytometry; at 10 µM; stronger effect = higher value.
Beta-2 adrenergic receptor (Homo sapiens), sequence (P07550 whole entry, looked up): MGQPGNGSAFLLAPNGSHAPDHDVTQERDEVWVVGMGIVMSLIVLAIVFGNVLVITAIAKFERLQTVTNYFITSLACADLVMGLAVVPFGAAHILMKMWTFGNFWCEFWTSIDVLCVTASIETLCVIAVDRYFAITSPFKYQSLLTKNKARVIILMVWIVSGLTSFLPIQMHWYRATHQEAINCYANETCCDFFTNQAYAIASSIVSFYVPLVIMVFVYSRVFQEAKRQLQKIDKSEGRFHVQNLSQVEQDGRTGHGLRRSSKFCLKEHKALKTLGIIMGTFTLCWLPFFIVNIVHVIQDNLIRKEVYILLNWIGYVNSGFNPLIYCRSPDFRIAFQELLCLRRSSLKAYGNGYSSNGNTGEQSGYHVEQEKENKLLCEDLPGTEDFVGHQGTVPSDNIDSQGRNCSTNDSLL
For assay [11], the target named is AP-2 complex subunit beta (Homo sapiens) (UniProt P63010). The assay is described as follows: inhibitors of arrestin peptide binding to AP2, pilot screen, biochemical, validation set, GST-AP2 beads, flow cytometry (AID 504541;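 active = inhibition above 54%, about 3 SD of non-fluorescent compounds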;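 note: AP2 carries R879A mutation and is captured from E. coli lysate; bead-bound FITC arrestin peptide fluorescence measuring arrestin peptide binding to AP2; 0% = DMSO wells and 100% = excess unlabeled arrestin peptide control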). To be noted: FITC arrestin peptide, at 10 µM, stronger effect = higher value, AP2 beta2 appendage fragment, R879A mutant.
AP-2 complex subunit beta (Homo sapiens), sequence (P63010 whole entry, looked up, the tested form may be a part, one chain of several): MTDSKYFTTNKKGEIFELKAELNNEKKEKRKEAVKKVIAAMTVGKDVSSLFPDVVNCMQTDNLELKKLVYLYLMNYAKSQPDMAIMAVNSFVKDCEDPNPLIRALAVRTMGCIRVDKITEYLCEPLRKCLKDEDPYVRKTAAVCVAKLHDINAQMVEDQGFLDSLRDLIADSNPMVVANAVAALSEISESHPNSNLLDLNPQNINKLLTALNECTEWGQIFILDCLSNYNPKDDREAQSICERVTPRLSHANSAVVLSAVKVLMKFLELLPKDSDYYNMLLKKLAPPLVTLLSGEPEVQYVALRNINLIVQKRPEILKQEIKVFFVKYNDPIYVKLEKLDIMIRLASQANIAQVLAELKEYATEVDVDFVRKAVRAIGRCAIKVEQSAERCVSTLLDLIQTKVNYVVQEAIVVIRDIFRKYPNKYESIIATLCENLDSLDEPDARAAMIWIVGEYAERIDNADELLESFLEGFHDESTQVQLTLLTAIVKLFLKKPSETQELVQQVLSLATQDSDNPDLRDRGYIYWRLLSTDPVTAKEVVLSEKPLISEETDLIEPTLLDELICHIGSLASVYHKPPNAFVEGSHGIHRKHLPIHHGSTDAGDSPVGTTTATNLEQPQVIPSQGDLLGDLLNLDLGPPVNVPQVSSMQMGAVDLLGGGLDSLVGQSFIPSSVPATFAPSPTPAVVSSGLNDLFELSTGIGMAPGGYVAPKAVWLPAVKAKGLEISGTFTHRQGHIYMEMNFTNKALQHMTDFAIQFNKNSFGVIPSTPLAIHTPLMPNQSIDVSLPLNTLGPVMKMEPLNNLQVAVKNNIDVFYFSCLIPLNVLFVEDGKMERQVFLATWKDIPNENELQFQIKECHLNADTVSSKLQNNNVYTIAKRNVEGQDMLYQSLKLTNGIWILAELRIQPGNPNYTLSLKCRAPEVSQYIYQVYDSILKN
Assay [12] can be described thus: yeast V-ATPase proton transport modulators, S. cerevisiae, pHLuorin, HTS validation (AID 504600; in the data active = response above about 15%;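 note: plate controls were DMSO for no effect and reference compound for full effect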). To be noted: S. cerevisiae pHLuorin cytosolic pH, at 10 µM, stronger effect = higher value.
In assay [13] the test system is anti-desmoglein-3 scFv antibody binding to human DSG3. In words: inhibitors of anti-DSG3 scFv binding to DSG3, pilot screen, biochemical, validation compound set, bead-based, flow cytometry (AID 588368;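 active = binding below the plate cutoff, the plate median minus 3 SD, with a reading above zero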;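 note: signal is the median channel fluorescence of bead-bound GFP antibody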). The note with it: Protein G beads, DSG3-Fc, scFv-GFP binding, at 10 µM, stronger effect = lower value.
Assay [14] can be described thus: inhibitors of fungal efflux pumps CDR1, CDR2, MDR1, pilot screen, validation compound set, multiplex, phenotypic (AID 588506;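 active = efflux inhibition above 0.42, the validation set average plus 4 SD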;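 note: Nile Red retained in cells so higher fluorescence means more efflux inhibition; 0 = negative control wells and 1 = enniatin B 25 µM full block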). To be noted: S. cerevisiae pump-expressing triplex, Nile Red efflux flow cytometry; at 10 µM; stronger effect = higher value; the pumps come from Candida albicans.
Assay [15] deals with ATP-binding cassette sub-family B member 6 (Homo sapiens) (UniProt Q9NP58). In words: ABCB6 transporter inhibitors, pilot screen, K562-ABCB6 cells, flow cytometry, validation set (AID 588550;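 active = inhibition above the screen-wide mean plus 3 SD, about 51%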;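 note: 0% = DMSO wells and 100% = benzethonium chloride 70 µM positive control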). The note with it: K562-ABCB6 porphyrin accumulation, 1 h, at 10 µM, stronger effect = higher value.
ATP-binding cassette sub-family B member 6 (Homo sapiens), sequence (Q9NP58 whole entry, looked up): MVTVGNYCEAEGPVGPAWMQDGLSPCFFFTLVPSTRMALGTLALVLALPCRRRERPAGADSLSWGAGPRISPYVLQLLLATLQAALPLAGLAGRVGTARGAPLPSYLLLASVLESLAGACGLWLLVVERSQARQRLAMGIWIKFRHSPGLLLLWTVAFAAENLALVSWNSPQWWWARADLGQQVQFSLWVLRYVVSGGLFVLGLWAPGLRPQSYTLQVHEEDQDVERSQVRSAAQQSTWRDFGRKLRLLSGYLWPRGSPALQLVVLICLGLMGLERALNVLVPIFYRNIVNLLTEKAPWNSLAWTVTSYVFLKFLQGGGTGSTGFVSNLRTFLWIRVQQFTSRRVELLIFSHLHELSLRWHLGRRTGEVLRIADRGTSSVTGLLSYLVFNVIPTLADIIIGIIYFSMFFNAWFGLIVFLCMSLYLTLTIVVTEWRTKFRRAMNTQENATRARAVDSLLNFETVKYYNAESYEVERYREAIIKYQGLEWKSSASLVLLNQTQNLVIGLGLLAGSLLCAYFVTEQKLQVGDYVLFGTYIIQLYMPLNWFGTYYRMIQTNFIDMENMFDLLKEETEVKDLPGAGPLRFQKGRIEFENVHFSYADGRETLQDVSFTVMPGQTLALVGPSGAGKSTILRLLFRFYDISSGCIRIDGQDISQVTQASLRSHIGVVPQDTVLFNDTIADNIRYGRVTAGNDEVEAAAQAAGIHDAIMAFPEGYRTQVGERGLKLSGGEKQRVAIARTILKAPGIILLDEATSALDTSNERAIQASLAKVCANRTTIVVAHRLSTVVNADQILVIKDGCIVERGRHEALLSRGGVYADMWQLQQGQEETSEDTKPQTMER
Assay [16] is described as follows: promoters of myeloid differentiation in arrested cells, primary screen, cell-based, GFP/MAC1 double positive, flow cytometry, validation set (AID 588685;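 active = differentiation response of at least 50%, scaled between solvent and reference control, from cells with both markers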;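 note: compound exposure lasts four days before antibody staining and flow analysis; 0% = DMSO wells and 100% = 5 µM fulvestrant positive control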). To be noted: ER-HoxA9 marrow cells, stronger effect = higher value, normalized: vehicle 0, fulvestrant 100.

Inconclusive results are not listed. Activity calls are given as the source filed them.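 Rule for the calls, unless noted: active = percent response above a set limit, the screen-wide mean plus 3 SD (cut at about 130% in these data); inactive = the rest.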

Beta-adrenergic receptor kinase 1 (Homo sapiens), sequence (P25098 whole entry, looked up): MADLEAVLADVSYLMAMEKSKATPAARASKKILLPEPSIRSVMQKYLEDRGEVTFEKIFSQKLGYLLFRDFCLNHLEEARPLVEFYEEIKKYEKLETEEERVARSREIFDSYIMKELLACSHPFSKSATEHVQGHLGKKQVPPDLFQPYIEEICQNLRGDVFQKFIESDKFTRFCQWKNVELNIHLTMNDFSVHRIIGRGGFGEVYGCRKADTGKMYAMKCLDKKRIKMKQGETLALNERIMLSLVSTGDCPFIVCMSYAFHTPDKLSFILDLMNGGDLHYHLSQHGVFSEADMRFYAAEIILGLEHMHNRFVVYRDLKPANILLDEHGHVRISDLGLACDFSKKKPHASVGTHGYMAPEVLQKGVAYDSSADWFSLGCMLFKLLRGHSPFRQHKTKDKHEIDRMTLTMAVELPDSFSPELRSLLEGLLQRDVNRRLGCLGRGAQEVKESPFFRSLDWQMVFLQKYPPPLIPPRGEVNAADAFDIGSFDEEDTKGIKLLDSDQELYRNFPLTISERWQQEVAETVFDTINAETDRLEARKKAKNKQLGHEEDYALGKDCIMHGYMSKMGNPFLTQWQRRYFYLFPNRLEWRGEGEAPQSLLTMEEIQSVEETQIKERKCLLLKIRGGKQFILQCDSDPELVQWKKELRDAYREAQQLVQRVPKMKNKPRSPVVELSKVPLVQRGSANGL

In the case of `CC(C)(C)N(Cc1ccccc1)C(=O)c1ccc(Br)o1`, the percent of DMSO control GFP in assay [1] was 103% (inactive). In addition, the GFP response vs DMSO in [2] was 102% (inactive); in assay [4] it was 107% (inactive). In addition, the percent response of DMSO control in assay [3] is 95.7% (inactive). Further, the GFP response, % of DMSO in [5] is 101% (inactive). The same molecule displayed a double positive events in [6] of 63.4%. Moreover, the vesicle binding response in assay [6] is 147% (inactive). Besides, the inhibition in assay [7] is -7.08% (inactive); in assay [11], 4.28% (inactive); in assay [15], 6% (inactive). The superoxide response (% of plate) in [8] was 101% (inactive). Besides, in assay [9], the aptamer binding inhibition was 6% (inactive). The response is -22.8% (inactive) in assay [10] and -8.19% (inactive) in assay [12]. The binding (% of control) in [13] is 97.1% (inactive). In addition, the efflux inhibition (fraction of control) in [14] is 0.04 (inactive). For the same molecule, the differentiation response in assay [16] was -11.9% (inactive).

With `Cc1ccc(/C=N/NC(=O)C2(C)CC2(Br)Br)cc1` (stereo not given), the percent of DMSO control GFP in [1] was 101% (inactive). The GFP response vs DMSO in assay [2] was 98.7% (inactive); in assay [4] it was 130% (inactive). In addition, the percent response of DMSO control in [3] was 98.6% (inactive). The GFP response, % of DMSO in assay [5] is 105% (inactive). The molecule further had a double positive events in assay [6] of 60.8%. In addition, the vesicle binding response in assay [6] is 184% (inactive). Moreover, the values for the inhibition in [7], in assay [11] and in [15] were -7.79% (inactive), 4.52% (inactive) and -2% (inactive), respectively. In addition, the superoxide response (% of plate) in [8] is 84.5% (inactive). For the same molecule, the aptamer binding inhibition in assay [9] is -4% (inactive). Besides, the response in assay [10] was -4.63% (inactive); in [12], 1.48% (inactive). Further, the binding (% of control) in assay [13] is 104% (inactive). The efflux inhibition (fraction of control) in assay [14] is -0.22 (inactive). In addition, in assay [16], the differentiation response is -11.9% (inactive).

Consider `C#CCOc1ccc2c(C)cc(=O)oc2c1`, for which the percent of DMSO control GFP in assay [1] is 105% (inactive). For the same molecule, the GFP response vs DMSO was 93% (inactive) in [2] and 77.6% (inactive) in assay [4]. For the same molecule, in assay [3], the percent response of DMSO control is 107% (inactive). Further, the GFP response, % of DMSO in assay [5] was 98.9% (inactive). Further, in assay [6], the double positive events worked out at 60.4%. The vesicle binding response in assay [6] was 603% (inactive). The inhibition in assay [7] is 3.7% (inactive); in [11], -7.76% (inactive); in assay [15] it was 0% (inactive). Also, the superoxide response (% of plate) in assay [8] is 98% (inactive). For the same molecule, the aptamer binding inhibition in assay [9] is 4% (inactive). For the same molecule, the response is -1.57% (inactive) in assay [10] and -0.49% (inactive) in assay [12]. Besides, the binding (% of control) in [13] was 99.7% (inactive). For the same molecule, the efflux inhibition (fraction of control) in assay [14] is 0.36 (inactive). For the same molecule, the differentiation response in assay [16] was 16.9% (inactive).

Consider `Cc1nonc1CN(C)C(=O)c1ccc(OC2CCN(Cc3ccccn3)CC2)cc1`, for which the percent of DMSO control GFP in assay [1] was 107% (inactive). Also, the figures for the GFP response vs DMSO in [2] and in assay [4] were 97.2% (inactive) and 83.5% (inactive), respectively. In assay [3], the percent response of DMSO control is 113% (inactive). In addition, in assay [5], the GFP response, % of DMSO is 102% (inactive). The double positive events in assay [6] came out at 61.2%. In assay [6], the vesicle binding response is 249% (inactive). Also, the figures for the inhibition in [7], in assay [11] and in [15] were 19.3% (inactive), -5.72% (inactive) and 13% (inactive), respectively. The superoxide response (% of plate) in [8] is 95.8% (inactive). The aptamer binding inhibition in assay [9] was 0% (inactive). In addition, the response in assay [10] is -11.2% (inactive); in assay [12], 2.07% (inactive). For the same molecule, the binding (% of control) in [13] was 97.6% (inactive). Further, the efflux inhibition (fraction of control) in [14] was 0.14 (inactive). The differentiation response in assay [16] was 6.11% (inactive).

With `CC1CCN(C(=O)Oc2ccccc2)CC1`, the percent of DMSO control GFP in assay [1] was 105% (inactive). In addition, the GFP response vs DMSO in [2] was 111% (inactive); in assay [4], 102% (inactive). In assay [3], the percent response of DMSO control is 103% (inactive). Further, the GFP response, % of DMSO in assay [5] was 107% (inactive). In addition, the double positive events in [6] worked out at 57.9%. Also, the vesicle binding response in assay [6] is 143% (inactive). For the same molecule, the inhibition in assay [7] is 2.93% (inactive); in assay [11] it was -6.8% (inactive); in [15], 5% (inactive). The superoxide response (% of plate) in [8] was 111% (inactive). For the same molecule, in assay [9], the aptamer binding inhibition was 0% (inactive). Also, the response in assay [10] is 0.66% (inactive); in assay [12], 0.42% (inactive). For the same molecule, the binding (% of control) in [13] was 101% (inactive). Moreover, in assay [14], the efflux inhibition (fraction of control) is 0.045 (inactive). Besides, the differentiation response in assay [16] is -6.03% (inactive).
